Reference: PubChem BioAssay (NCATS)
Inconclusive results are not listed. The source made the active and inactive calls. Calls follow the shape of the dose curve; as a rule, active = well fitted cell-killing curve with a large enough effect; inconclusive = small, poorly fitted or top-dose-only effect, or effect the other way; inactive = no such curve, though single readings can be large or run the other way.

Assay: Quantitative High-Throughput drug screen in 47 multiple myeloma cell lines against the NCATS MIPE library collection: MM1R_ATCC cell viability assay (AID 1918981); also: nearly all actives have a fitted effect of over 35% in size
Conditions: MM1R multiple myeloma cells, CellTiter-Glo viability, 48 h; series mostly up to 45.8 µM; viability (% of control): at the top concentration
Text: PI: Beverly A. Mock Ph.D.
Laboratory of Cancer Biology and Genetics,
Center for Cancer Research, National Cancer Institute,
National Institute of Health, Bethesda, Maryland
Drug resistance and disease progression are common in multiple myeloma (MM) patients, underscoring the need for new therapeutic combinations. […] We hypothesized that effective combinations would reduce MYC expression and enhance p16 activity. […] These preclinical data identify potentially useful drug combinations for evaluation in drug-resistant MM and reveal potential mechanisms of combined drug sensitivity.
Described herein is the primary MIPE qHTS used to cherrypick compounds. Validated compounds were then further tested for potential synergistic activiy.
[1] Peat TJ, Gaikwad SM, Dubois W, Gyabaah-Kessie N, Zhang S, Gorjifard S, Phyo Z, Andres M, Hughitt VK, Simpson RM, Miller MA, Girvin AT, Taylor A, Williams D, D'Antonio N, Zhang Y, Rajagopalan A, Flietner E, Wilson K, Zhang X, Shinn P, Klumpp-Thomas C, McKnight C, Itkin Z, Chen L, Kazandijian D, Zhang J, Michalowski AM, Simmons JK, Keats J, Thomas CJ, Mock BA. Drug combinations identified by high-throughput screening promote cell cycle transition and upregulate Smad pathways in myeloma. Cancer Lett. 2023 Aug 1;568:216284. doi: 10.1016/j.canlet.2023.216284. Epub 2023 Jun 24. PMID: 37356470; PMCID: PMC10408729.
SEQUENCE No. (e.g., 1, 2, 3, etc.); […] (e.g., Cells, Incubation, Reagent, etc.); VALUE and DESCRIPTION.
1; Cells; 5 uL; white, solid bottom 1536-well Greiner assay plate.
2; Compounds; 23 nL; Kalypsis pin tool (Wako USA) equipped with a 1536-well pin head to transfer to the assay plates.
3; Incubation; 48 hours; 37C incubation.
4; Reagent;5uL; CellTiter Glo (Promega).
5; Detector; 425V; Luminescence; Viewlux PerkinElmer.
NOTES (numbers refer to Sequence numbers above)
1. The cell-based screening methods employed in this study were like those previously published. Briefly, the corresponding myeloma cell lines were screened in 1,536-well plates with 500 cells, 5-uL per well for inhibition of cell viability (assessed by measuring ATP levels with CellTiterGlo).
2. NCATS MIPE 4.0 library of approved and investigational drugs were added using the Kalypsis pin tool. Wells treated with DMSO only for 100% viability and media only for 0% viability were used as controls.
3. The assay plates were covered and incubated for 48 hours in a 37C, 5% CO2 incubator with controlled humidity.
4. After 48 hours, CellTilter-GloTM luminescent substrate mix (Promega) reagent was added to the assay plate and plates we incubated for 5 min at room temperature.
5. Signal was measured as median relative luminescence units on a ViewLux (PerkinElmer) multiplate reader.
[1] Heske CM, Davis MI, Baumgart JT, Wilson K, Gormally MV, Chen L, Zhang X, Ceribelli M, Duveau DY, Guha R, Ferrer M, Arnaldez FI, Ji J, Tran HL, Zhang Y, Mendoza A, Helman LJ, Thomas CJ. Matrix Screen Identifies Synergistic Combination of PARP Inhibitors and Nicotinamide Phosphoribosyltransferase (NAMPT) Inhibitors in Ewing Sarcoma. Clin Cancer Res. 2017 Dec 1;23(23):7301-7311. doi: 10.1158/1078-0432.CCR-17-1121. Epub 2017 Sep 12. PMID: 28899971; PMCID: PMC6636827.
Potency is read from the fitted curve at half-maximal effect.

Row | Structure (SMILES) | Potency | viability (% of control)
1 | C[C@@]12OC(=O)[C@]1([C@@H](O)[C@@H]1C=CCCC1)NC(=O)[C@H]2CCCl | 3.7 nM (active) | 
2 | N=c1c2c(-c3ccccc3)c(-c3ccccc3)n(Cc3ccccc3)c2ncn1C1CCC(O)CC1 (stereo not given) | 18700 nM (active) | 
3 | O=C(Oc1ccc([N+](=O)[O-])cc1)N1CCN(Cc2cccc(Oc3ccccc3)c2)CC1 |  | 108% (inactive)
4 | C[C@@H]1O[C@@H](O[C@@H]2C=C3CC[C@@H]4[C@@H](CC[C@]5(C)[C@H](c6ccc(=O)oc6)CC[C@@]45O)[C@@]3(C)CC2)[C@H](O)[C@H](O)[C@H]1O | 26.4 nM (active) | 
5 | CC[C@@]1(O)C(=O)OCc2c1cc1n(c2=O)Cc2cc3ccccc3nc2-1 | 26.4 nM (active) | 
6 | CC[C@@H]1[C@@H](C)O[C@@](O)([C@@H](C)[C@H](O)[C@H](C)[C@H]2OC(=O)C=CC=C[C@@H](C)[C@@H]([C@@H](C)[C@@H](O)[C@H](C)[C@@]3(O)C[C@H](O[C@H]4C[C@H](O)[C@H](O)[C@H](C)O4)[C@H](CC)[C@@H](C)O3)OC(=O)C=CC=C[C@@H]2C)C[C@H]1O[C@H]1C[C@H](O)[C@H](O)[C@H](C)O1 | 526 nM (active) | 
7 | C[C@]12CC[C@H]3[C@@H](CCC4=CC(=O)CC[C@@]43C)[C@H]1CC[C@H]2O |  | 114% (inactive)
8 | COc1cc([C@@H]2c3cc4c(cc3[C@@H](O)C3COC(=O)C32)OCO4)cc(OC)c1O (stereo not given in full) | 83.3 nM (active) | 
9 | CO[C@H]1CCC(O[C@H]2C[C@H]([C@]3(C)CC[C@]4(C[C@H](O)[C@@H](C)[C@@H]([C@@H](C)C=C(C)C(=O)[C@H](C)C[C@H](C)C(=O)O)O4)O3)O[C@]3(O[C@@H]([C@H]4O[C@@](O)(CO)[C@H](C)C[C@H]4C)C[C@H]3C)[C@H]2C)O[C@H]1C (stereo not given in full) | 1050 nM (active) | 
10 | c1cc2c(cc1[C@H]1OC[C@H]3[C@H]1CO[C@H]3c1ccc3c(c1)OCO3)OCO2 |  | 121% (inactive)
11 | CCN1CCN(C(=O)Cc2ccc(Nc3ncc(F)c(Nc4ccc(C(=O)Nc5ccccc5Cl)cc4)n3)cc2)CC1 | 5900 nM (active) | 
12 | CCc1c(C(=O)C(N)=O)c2c(OCC(=O)O)cccc2n1Cc1ccccc1 |  | 108% (inactive)
13 | CC1=NN=C(c2ccc(N)cc2)c2cc3c(cc2C1)OCO3 |  | 104% (inactive)
14 | N#C[C@H](O[C@@H]1O[C@H](CO[C@@H]2O[C@H](CO)[C@H](O)[C@H](O)[C@H]2O)[C@H](O)[C@H](O)[C@H]1O)c1ccccc1 | 29600 nM (active) | 
15 | COc1ccc2c(c1)[C@]13CCCCC1C(C2)N(C)CC3 (stereo not given in full) |  | 102% (inactive)
16 | C1=C2CCCN[C@H]2[C@@H]2C[C@H]1[C@@H]1CCCCN1C2 |  | 94.1% (inactive)
17 | CC(C)(O)C(=O)Nc1ccc([N+](=O)[O-])c(C(F)(F)F)c1 |  | 94.8% (inactive)
18 | O=C(Oc1ccc([N+](=O)[O-])cc1)N1CCC(C(O)(c2ccc3c(c2)OCO3)c2ccc3c(c2)OCO3)CC1 |  | 97.4% (inactive)
19 | Cc1nc(-c2ccc(-c3ccc(C(=O)N4CCc5cc6c(cc54)C4(CCN(C)CC4)CO6)cc3)c(C)c2)no1 |  | 133% (inactive)
20 | CC(=CCCC1=CCC(C2=CC(=O)OC2O)OC1O)CCC1=C(C)CCCC1(C)C (stereo not given) |  | 107% (inactive)

Row | Structure (SMILES) | Potency | viability (% of control)
21 | CCN1C[C@]2(OC(=O)c3ccccc3NC(C)=O)CC[C@H](OC)[C@@]34[C@H]5CC6[C@@H](OC)C[C@](O)(C(C[C@@H]23)[C@@H]14)[C@@]5(O)[C@@H]6OC |  | 107% (inactive)
22 | CN1[C@H]2CC(O)C[C@H]1[C@H]1O[C@H]12 (stereo not given in full) | 16600 nM (active) | 
23 | NC1=NC(=O)N2CC12 (stereo not given) |  | 127% (inactive)
24 | CC(C)N(CCNC(=O)CN1CCCC1=O)C(C)C |  | 120% (inactive)
25 | CCNC(=O)CC1N=C(c2ccc(Cl)cc2)c2cc(OC)ccc2-n2c(C)nnc21 (stereo not given) | 14800 nM (active) | 
26 | O=c1[nH]c2ccc(Cl)cc2c(N[C@@H]2CN3CCC2CC3)c1-c1nc2ccccc2[nH]1 | 83.3 nM (active) | 
27 | CC(N[C@H]1C[C@H]1c1ccccc1)c1ccc2c(c1)OCCO2 (stereo not given in full) |  | 124% (inactive)
28 | CC1(N2CCC(n3c([C@@H]4CCCNC4)nc4ccccc43)CC2)CCCCCCC1 | 14800 nM (active) | 
29 | C#CC1(O)CCC2C3CCC4=CC(=O)CCC4(C)C3CCC21C (stereo not given) |  | 88.1% (inactive)
30 | CCC(=O)OC1CCC2C3CCC4=CC(=O)CC[C@@]4(C)C3CC[C@]12C (stereo not given in full) |  | 123% (inactive)
31 | c1ccc2c(CN3CCNCC3)cccc2c1 |  | 91.5% (inactive)
32 | O=S(=O)(F)Cc1ccccc1 |  | 120% (inactive)
33 | CC(O)=C(C#N)C(=O)Nc1cc(Br)ccc1Br | 20900 nM (active) | 
34 | C[C@@H]1CC[C@@]2(OC1)O[C@H]1C[C@H]3[C@@H]4CC=C5C[C@@H](O[C@@H]6O[C@H](CO)[C@@H](O[C@@H]7O[C@@H](C)[C@H](O)[C@@H](O)[C@@H]7O)[C@H](O)[C@@H]6O[C@@H]6O[C@@H](C)[C@H](O)[C@@H](O)[C@@H]6O)CC[C@]5(C)[C@@H]4CC[C@]3(C)[C@@H]1[C@H]2C | 2090 nM (active) | 
35 | CC=C(C)C(=O)N[C@@H](c1ccccc1)[C@@H](O)C(=O)O[C@H]1C[C@@]2(O)[C@@H](OC(=O)c3ccccc3)[C@@H]3[C@]4(OC(C)=O)CO[C@@H]4C[C@H](O)[C@@]3(C)C(=O)[C@H](OC(C)=O)C(=C1C)C2(C)C |  | 63.8% (inactive)
36 | CN(C)[C@@H]1C(=O)C(C(N)=O)=C(O)[C@@]2(O)C(=O)C3=C(O)c4c(O)cccc4[C@@](C)(O)[C@H]3[C@H](O)[C@@H]12 |  | 121% (inactive)
37 | O=c1cccc2n1CC1CNC[C@H]2C1 |  | 127% (inactive)
38 | Oc1ccc2c3c1O[C@H]1c4[nH]c5c(c4C[C@@]4(O)[C@@H](C2)N(CC2CC2)CC[C@]314)C[C@@]1(O)[C@H]2Cc3ccc(O)c4c3[C@@]1(CCN2CC1CC1)[C@H]5O4 |  | 114% (inactive)
39 | CC(C)(O)C=CC(=O)[C@](C)(O)[C@H]1[C@H](O)C[C@]2(C)[C@@H]3CC=C4[C@@H](C=C(O)C(=O)C4(C)C)[C@]3(C)C(=O)C[C@@]12C | 37.2 nM (active) | 
40 | CN[C@@H]1Cc2cccc3[nH]c(=O)n(c23)C1 |  | 92.6% (inactive)
